The whole screen tested about 48,000 compounds, of which about 13,000 (27%) showed an effect of 50% or more. The list shows a part of the results.
The molecules below were run on Wolbachia pipientis (assay: Anti-Wolbachia Cell-Based Screen). Conditions: 5 µM.
Assay type: functional
Design: scale not given: in the data most compounds retested in dose-response had high values

SMILES	Percent Effect [%]
CSc1[nH]nc(NC(=O)c2cccnc2)c1C#N	127.6
Cc1ccc(N2CCCC(N3CCN(CC(F)F)CC3)C2=O)cc1 (centres undefined)	-21.44
CC(C)[C@H](N)CC(=O)Nc1nc(-c2cnc(N3CCOCC3)nc2)cs1.Cl	116.3
Cc1ccc(C)c2c(O)cc(CN3CCNC(=O)C3C)nc12 (centres undefined)	-11.58
O=C(CN1CCCCCC1)NCc1ccc2[nH]c(=O)[nH]c2c1	33.1
CN1CCC(Oc2ccc(NC(=O)c3ccccc3)cc2)CC1	6.259
N#Cc1cc(F)ccc1NCc1ccc(Cn2cncn2)cc1	1.669
Cc1cc(-c2nnn(CCNS(C)(=O)=O)n2)ccc1F	-4.563
O=C(NCc1nnc2n1CCC2)N1CCC2(CCCCC2)CC1	10.88
CC(=O)N1CCCN(C(=O)c2cnc3n[nH]c(C)c3c2)CC1	0.885
CCOc1ccc(CNC(=O)c2cnc(OC)nc2)cc1	-7.599
Cc1cc(C(=O)NCC(F)(F)F)c2c(C3CCCN3)noc2n1 (centres undefined)	103.2
N#Cc1cn(CCN2CCc3ccccc3C2)c(=O)[nH]c1=O	-7.012
Cc1cnc(NC(=O)c2cccc(CN(C)Cc3snnc3C)c2)s1	-4.019
CC(=O)N1CCCN(C(=O)c2oc(Br)cc2C)CC1	-21.77
CC(C)N(C)S(=O)(=O)N1CCN(Cc2ccco2)CC1	-10.02
CO[C@@H]1CCN(Cc2c(C)noc2C)[C@@H]2CN(Cc3cccnc3)C[C@@H]21.O=C(O)C(F)(F)F.O=C(O)C(F)(F)F.O=C(O)C(F)(F)F	82.84
Cn1cnn(Cc2c(F)cccc2Br)c1=O	12.84
Cn1ncc2c(N3CCCC(C)(O)C3)nc(C(C)(C)C)nc21 (centres undefined)	-0.5703
O=C(O)C(F)(F)F.O=C([C@H]1C[C@H]2OCC[C@H]2N(Cc2ccco2)C1)N1CCCO1	11.53
CCN(CC1CCOCC1)C(=O)CCNC(=O)c1ccccc1F	-3.146
Cc1nc(C)n(CC2CCCN(Cc3nc(C4CC4)no3)C2)n1 (centres undefined)	2.839
Cc1nc(C2CCNCC2)cc(N2CCOc3ccccc3C2)n1	-3.992
Cc1noc(C2CCN(Cc3cc(=O)n(C)c(=O)n3C)CC2)n1	2.603

SMILES	Percent Effect [%]
CC(=O)c1cccc(OCCCC(=O)N(C)CCc2ccncc2)c1	5.185
CC(C)(C)C(=O)NCCCc1nc2ccccc2[nH]1	0.1098
CCN(CC)C(=O)CN(C)Cc1nc2c(cnn2C)c(=O)[nH]1	2.851
O=c1n(CCNCc2cccc3ccccc23)nc2ccccn12	89.88
COc1ncccc1CNC1CCc2c(ccc(=O)n2CC2CC2)C1.O=C(O)C(F)(F)F.O=C(O)C(F)(F)F (centres undefined)	98.83
CC(C(=O)NCCN1CCCCCC1)n1cncn1 (centres undefined)	6.754
Cn1ccnc1CNC(=O)N1CCCC(Cc2nccn2C)C1 (centres undefined)	-2.047
COc1ccc(C)cc1CNCc1ccc(-n2nc(C)cc2C)nc1	-14.66
COc1ccc(CN(C(=O)C2CCCS2)c2ccncc2)cc1 (centres undefined)	-11.82
CN1CCc2[nH]nc(C(=O)N3CCC4(CCCO4)CC3)c2C1	17.17
CCc1[nH]ncc1C(=O)N1CCCC(n2nc(C)nc2C)C1 (centres undefined)	-3.385
c1csc(CNc2ccccc2Cn2cncn2)c1	2.841
CC(C)(NS(C)(=O)=O)c1nc(-c2ccc(F)cc2Cl)no1	95.59
Cl.Cl.O=C(NCc1cncc2c1CCN(C1CCOCC1)C2)c1ccno1	114.6
Cc1nc(C)n(C2CCCN(C(=O)COCc3ccccc3)C2)n1 (centres undefined)	-1.544
CCOCCN1CCN(c2ccc(C#N)cn2)CC1	109.9
O=C(NCCn1ccnc1)c1cncc(Br)c1	15.29
O=C(O)[C@@]12CN(c3cnccn3)C[C@@H]1CN(C1CCOCC1)C2	-13.72
CCN(CC)Cc1ccccc1NCc1c(C)noc1C	-28.25
Cn1nnc(NCc2ccc(OCc3ccc(Cl)cc3)cc2)n1	101.9
Clc1cc(Cl)cc(OCCN2CCC(n3cncn3)CC2)c1	103.8
Cn1cc(C(=O)N2CCOc3ccccc32)ccc1=O	-9.078
COCCN(CCOC)S(=O)(=O)N(C)Cc1ccncc1	7.861
CCC(C)c1noc(C2CCN(C(=O)c3cccnc3)CC2)n1 (centres undefined)	-14.35

SMILES	Percent Effect [%]
CC(C(=O)N1CCN(c2cnccn2)CC1)n1cncn1 (centres undefined)	-0.9189
O=C(c1ccco1)N1CC[C@@H](N2CCOCC2)[C@@H]1Cc1ccccc1	-19.81
CS(=O)(=O)N1CCC2(CC1)c1ccccc1[C@@H](N1CCSCC1)[C@@H]2O	-3.022
COC(CNC(=O)c1ccc[nH]1)c1cccc(Cl)c1 (centres undefined)	-25.79
CCC(NC1Cc2ccccc2C1)c1ccc(S(C)(=O)=O)cc1 (centres undefined)	106.7
CN(CC1CC1)S(=O)(=O)c1ccc(C(F)(F)F)cc1C#N	-1.577
CCOc1ccc(Cl)c(C(=O)N2CCN(CC(C)(C)O)CC2)n1	117.3
CC(=O)c1ccc(-c2cnn(CC(=O)Nc3ccnn3C)c2)nc1	-6.817
Cc1csc(C2CCCCN2C(=O)CN(C)C(C)C)n1 (centres undefined)	91.31
Cc1cc(NC(=O)CN(C)CC2CCCN2c2cccnn2)n(C)n1 (centres undefined)	-5.162
Cc1cc(C(=O)N2CCc3nnc(N)cc3C2)c(C)n1-c1cccnc1	-7.22
Cc1cc(CN2CCN(CC(=O)NC3(C#N)CCCCC3)CC2)on1	3.175
CCC(C)(C)C1CCCN1C(=O)c1coc(S(=O)(=O)NC)c1 (centres undefined)	25.9
O=C(O)C(F)(F)F.c1cnc(N2CCCn3nnc(COCC4CC4)c3C2)nc1	-15.27
CN(C)C(=O)c1ccc2c(c1)N(C)C(CC(=O)NCCC(C)(C)C)CO2 (centres undefined)	1.305
O=C(C1CCC1)N1CCN(c2snc3ccccc23)CC1	4.764
CS(=O)(=O)N[C@@H]1CN(Cc2ccoc2)C[C@@H]2CCCO[C@@H]21	-8.721
CCOC(=O)[C@]12CCCN(Cc3ccco3)C[C@H]1CN(CCN(C)C)C2.O=C(O)C(F)(F)F.O=C(O)C(F)(F)F.O=C(O)C(F)(F)F	13.18
O=c1cc(CN2CCCC(CCc3c(F)cccc3F)C2)[nH]c(=O)[nH]1 (centres undefined)	-9.358
CCN(CC)c1ncccc1CNC(=O)c1cnn(CC)c1	-6.3
CCN1CC2(CCNCC2)COc2ccccc2S1(=O)=O.O=C(O)C(F)(F)F	12.77
Cc1nc(C)c(S(=O)(=O)NC(=O)c2ccoc2)s1	99
CSc1ncc(CNC(C)c2cnn(-c3ccc(F)cc3F)c2C)cn1 (centres undefined)	-22.9
O=C(NC[C@H]1C[C@@H]2CN(C(=O)c3ccno3)C[C@@H]2O1)C1CCC1	2.338

SMILES	Percent Effect [%]
O=C(C1CCOCC1)N1C[C@@H]2C[C@@H](c3nc(C4CC4)cs3)O[C@@H]2C1.O=C(O)C(F)(F)F	2.3
Cc1ccc(CN2Cc3nnn(C)c3C(COCC3CC3)C2)s1.O=C(O)C(F)(F)F (centres undefined)	100.2
COc1ncccc1C(=O)Nc1ccccc1-c1ccc(=O)n(C)n1	-13.19
O=C1NC2(CCN(Cc3ccccc3Cl)CC2)CC1c1ccccc1 (centres undefined)	14.18
O=S(=O)(Cc1ccccc1)NCc1ccnc(O)c1	-8.436
COc1ccc2c(ccn2CC(=O)Nc2n[nH]c(CC(C)C)n2)c1	220.2
CC(=O)Nc1cnc(Oc2ccccc2F)nc1	-1.763
CCN1CCc2cc(-c3cncn3CCNC3CCS(=O)(=O)C3)ccc21.Cl (centres undefined)	103
C=C(C)CN1C(=O)CC(Cc2ccc(F)cc2)C1=O (centres undefined)	-35.72
Cc1ccnn1CC(=O)N1CCCN(C2Cc3ccccc3C2)CC1	-5.068
CN1CCC(N(C)C[C@H]2CC[C@@H](Cc3ccc4occc4c3)O2)CC1	-18.26
CCNC(c1cccnc1)c1ccc(F)c(C)c1 (centres undefined)	95.54
Cc1ccccc1S(=O)(=O)NC(=O)C1(c2ccccc2)CCC1	93.86
CC(=O)N1CCC(n2nccc2-c2cnc(NCCO)nc2)CC1	90.32
CN1Cc2nc[nH]c2C[C@H]1C(=O)NC1CCCCC1	0.3029
Cn1cc(C2CCCN2C(=O)CS(=O)(=O)C2CCCC2)cn1 (centres undefined)	4.822
CNCC(=O)Nc1ccc(-c2cnc(NCCS(C)(=O)=O)nc2)cc1	99.21
CCn1cc(NC(=O)NCC(C)(C)N2CCc3ccccc3C2)cn1	107.6
CC(=O)Cn1nc(-c2ccccc2F)ccc1=O	119.2
O=C(CSc1nc2c(cnn2CCO)c(=O)[nH]1)NC1CCCCC1	119.1
CN1CC2(CCN(C(=O)Cc3ccccn3)CC2)OCC1=O.O=C(O)C(F)(F)F	23.75
Cc1nc(CN2CCCC2c2nc(C(C)C)no2)cs1 (centres undefined)	-7.461

From ChEMBL document CHEMBL3988442, “University of Dundee, Small-Polar-MMV Screening Library” (2021)
